The full ranking holds about 110,000 compounds; the median of “z-score” is about -0.1, and the highest 2% start at about 2. The full list was thinned out, with the highest values kept by preference. Active and inactive are the calls of the source.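 How the source made its calls: active means z-score in the third read window above 3 or below -3; inactive means the rest.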

The target in this test is Metabotropic glutamate receptor 8 (Rattus norvegicus) (UniProt P70579). As to the kind of experiment: rat mGluR8 modulators via GIRK flux, primary screen, cell-based, thallium flux, HTS (AID 488969). The conditions noted are these: HEK293 rat mGluR8, GIRK (G protein-gated inwardly rectifying potassium channel) thallium flux, FluoZin2; at 10 µM; stronger effect = higher value; submaximal glutamate (EC20) added with thallium.
Metabotropic glutamate receptor 8 (Rattus norvegicus), sequence (P70579 whole entry, looked up): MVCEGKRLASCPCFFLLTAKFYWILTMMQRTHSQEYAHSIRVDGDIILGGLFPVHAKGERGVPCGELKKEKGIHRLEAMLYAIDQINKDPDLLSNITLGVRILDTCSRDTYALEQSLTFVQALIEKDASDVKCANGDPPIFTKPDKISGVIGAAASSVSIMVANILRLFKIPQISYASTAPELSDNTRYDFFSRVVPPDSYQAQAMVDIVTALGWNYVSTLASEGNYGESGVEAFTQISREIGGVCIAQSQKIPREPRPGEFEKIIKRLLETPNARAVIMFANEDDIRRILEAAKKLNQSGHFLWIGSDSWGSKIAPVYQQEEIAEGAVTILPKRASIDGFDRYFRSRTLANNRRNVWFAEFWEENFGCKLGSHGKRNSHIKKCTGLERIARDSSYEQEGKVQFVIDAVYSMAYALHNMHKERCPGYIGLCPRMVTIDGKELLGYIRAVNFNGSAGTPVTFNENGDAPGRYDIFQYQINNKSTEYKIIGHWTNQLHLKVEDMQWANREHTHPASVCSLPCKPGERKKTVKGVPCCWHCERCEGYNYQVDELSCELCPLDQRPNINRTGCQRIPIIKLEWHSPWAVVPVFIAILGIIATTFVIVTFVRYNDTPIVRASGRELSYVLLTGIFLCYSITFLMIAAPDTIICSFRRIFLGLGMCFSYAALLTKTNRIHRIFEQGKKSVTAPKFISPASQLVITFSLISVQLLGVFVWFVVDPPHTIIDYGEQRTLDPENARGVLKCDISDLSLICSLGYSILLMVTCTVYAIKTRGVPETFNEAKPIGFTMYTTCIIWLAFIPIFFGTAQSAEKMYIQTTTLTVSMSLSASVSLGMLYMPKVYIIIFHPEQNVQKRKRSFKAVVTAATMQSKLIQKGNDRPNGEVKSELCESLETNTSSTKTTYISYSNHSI
The molecule `CC(C)(C)c1ccc(-c2cc(N)n[nH]2)cc1` returned a z-score of 0.498.
The result for `Cc1cccc2sc(NC(=O)CSCc3ccccc3)nc12` reads 0.801; that for `Cc1cccc(NC(=O)c2ccccc2Br)n1`, 0.0402; that for `COc1cccc(N2CC(C(=O)Nc3nnc(SCc4cccnc4)s3)CC2=O)c1` (stereo not given), 0.711.
The result for `C=CCn1cc(/C=N/NC(=O)COc2cccc3cccnc23)c2ccccc21` reads -0.515; that for `CCOC(=O)/C(=C\Nc1ccc(OC(F)(F)F)cc1)Sc1ncc(C(F)(F)F)cc1Cl`, -0.436.
For `Oc1c(CN2CCc3ccccc3C2)cc(Cl)c2cccnc12` the value was 2.72.
Molecule `c1ccc(CNc2nc(-c3cccs3)nc3ccccc23)cc1` gave a z-score of 0.32.
The result for `CCOC(=O)c1c(C)oc2c1cc(O)c1ccccc12` reads -0.493; that for `CCCn1c(NC(=S)Nc2ccccc2)nc2ccccc21`, 2.89; that for `NS(=O)(=O)c1ccc(CCNC(=S)Nc2ccccc2)cc1`, -0.217.
The result for `CCCNC(=O)C(Cc1ccccc1)NS(=O)(=O)c1ccc2c(c1)CCC(=O)N2` (stereo not given) reads 0.179; that for `Cc1nc(NC(=O)CSc2ccc(-c3nc4ccccc4[nH]3)cn2)sc1C`, -0.0534; that for `CCC1CCCCN1S(=O)(=O)c1ccc(C(=O)Nc2nnc(-c3cccs3)o2)cc1` (stereo not given), 0.233.
`CC(=O)c1c(C)[nH]c(C(=O)Nc2ccc(Cl)c(S(=O)(=O)N3CCOCC3)c2)c1C`: the z-score is 1.6.
As to `O=C(Oc1ccc(Cl)c2cccnc12)c1ccco1`, the z-score is 0.951.
In turn, `O=C1CC(C(=O)Nc2ccccc2)C2(CCCCC2)O1` (stereo not given) registered a z-score of -0.333.
The result for `COc1cccc(NC(=O)Cn2cc3c(n2)CCCCC3)c1` reads 2.89; that for `CC(=O)c1ccc(Oc2ccc(C(C)=O)cc2)cc1`, -0.0838.
For `CCn1c(=N)n(CCOc2ccc(OC)cc2)c2ccccc21` the value was -0.158; for `CCC(NC(=O)Nc1nnc(C(F)(F)F)s1)(C(F)(F)F)C(F)(F)F`, 0.241; for `OC1(c2cccc(F)c2)CCN(Cc2ccncc2)CC1`, -0.584.
The result for `COCCNCCOc1ccccc1-c1ccccc1` reads 3.67 (active); that for `c1ccc(-n2nnnc2-n2ccnc2)cc1`, 0.463; that for `Clc1cccc(Cl)c1CSc1nnc2ccccn12`, 0.157.
Regarding `CCOc1ccccc1NC=C1C(=O)OC2(CCCCC2)OC1=O`, the z-score was 0.615.
For `CCCCN(CC)CCNC(=O)c1cc2c(=O)n(C)c3ccccc3c2n1C` the value was 2.85; for `Cc1ccccc1N1C(=O)C(Oc2ccc(Cl)cc2)C1CNCCCOC(C)C` (stereo not given), 2.95; for `CCOc1ccccc1-c1nc(C(N)=O)c2[nH]c(=O)n(-c3cccc(C)c3)c2n1`, -1.43.
For `CCOc1cc2[nH]c(=O)n(CCCCC(=O)N3CCCCCC3)c(=O)c2cc1OCC` the value was 2.21.
In turn, `O=c1c2c(nc3cc(-c4ccccc4)[nH]n13)CCC2` showed a z-score of -0.413.
In the case of `Cc1cccc(-n2c(C)n[nH]c2=S)c1`, the z-score is -0.139.
On to `CCC1CCCCN1C(=O)CSc1nnc(-c2cccs2)o1` (stereo not given), for which the z-score was 0.801.
Turning to `CCOC(=O)c1nnn(-c2nonc2N)c1COc1ccc(F)cc1`, the z-score is -0.0888.
For `Cc1c(NC(=O)CCC(=O)N2CCCCC2)c(=O)n(-c2ccccc2)n1C` the value was -0.244; for `C=CCNCCCOc1ccc(C)cc1Br`, 0.425.
Molecule `COc1cc(C(=S)N2CCCC2)cc(Cl)c1O` showed a z-score of 2.62.
In turn, `CC(C)(C)C(C(Oc1ccc(Cl)cc1)n1cncn1)n1nnnc1C(c1cccc(Cl)c1)N1CCCCC1` (stereo not given) had a z-score of 0.12.
For `CCOc1ccccc1C(=O)N(Cc1ccco1)C1CCS(=O)(=O)C1` (stereo not given) the value was 0.0514; for `NS(=O)(=O)c1ccc(NC(=S)N2CCN(S(=O)(=O)c3ccc(F)cc3)CC2)cc1`, 0.195.
`CCOc1ccc(-c2nnc(-c3cccnc3)o2)cc1OCC` showed a z-score of 0.0661.
With `O=C(/C=C/c1ccc(Cl)cc1Cl)NC(=S)Nc1ccc(CN2CCOCC2)cc1`, the z-score is 0.0804.
Take `Cc1cc(OCC(=O)Nc2ccc(F)c(F)c2)nc(C(C)C)n1`: the z-score is 0.156.
For `C/C(=N\NC(=S)NC(C)C)c1ccc(-n2ccnc2)cc1`, the z-score was -0.306.
The result for `CCc1ccc2nc(NC(=O)c3cc(C)on3)sc2c1` reads 10.1 (active); that for `O=C(Nc1ccc([N+](=O)[O-])cn1)c1cc(-c2cccc(Br)c2)nc2ccccc12`, 0.61; that for `COc1cccc(NC(=O)CCSc2ccc3ccccc3n2)c1`, -0.0656.
For the molecule `CCC(=O)Nc1nnc(-c2ccco2)o1`, the z-score amounted to 2.14.
For `COC(=O)c1cc2sccc2n1CC(=O)N1CCCc2ccccc21` the value was 2.64.
For `CC(=O)c1cccc(NC(=S)NC(=O)c2ccccc2)c1` the value was 1.63; for `COc1ccc(OC)c(NC(=O)CSc2nnc(Cn3nnc4ccccc43)n2C)c1`, -0.116.
For `COc1ccc(C(=O)CSc2ccc(-c3ccco3)nn2)cc1` the value was 0.654; for `O=C(O)[C@H]1CCCC[C@H]1C(=O)NCCc1ccccc1`, 0.402.
The molecule `CCCCOC(=O)c1ccc(NC(=O)c2cnccn2)cc1` returned a z-score of 0.00424.
For `C=CCNC(=S)Nc1ccc(F)cc1F` the value was -0.172.
The result for `CC1CCCC(C)N1c1nnc(NC(=O)c2cc(-c3ccc(Br)cc3)on2)s1` (stereo not given) reads 2.04; that for `O=C(COc1ncnc2ccc(Br)cc12)NCc1ccc2c(c1)OCO2`, -0.00987; that for `COC(=O)c1ccccc1NC(=S)NC(=O)C1CC1`, -0.189.
The molecule `COc1ccc(NC2CS(=O)(=O)CC2NCc2ccccc2)cc1` (stereo not given) returned a z-score of 0.261.
The molecule `NS(=O)(=O)c1ccc(NC(=O)COC(=O)CCC2CCCCC2)cc1` registered a z-score of -0.157.
Turning to `O=C(CSc1ncnc2sc3c(c12)CCCC3)N1CCC(c2noc3ccc(F)cc23)CC1`, the z-score is 0.658.
For `CC(C)CCNC(=S)Nc1ccc([N+](=O)[O-])cc1` the value was 1.2; for `CCC(=O)Nc1c(-c2ccc(OC)cc2)c(=O)c2ccccc2n1C`, 2.76.
For `NC(=S)N=Nc1c(O)[nH]c2ccc(F)cc12` the value was 1.48.
On to `Cc1ccc(/C=N\NC(=O)c2cc([N+](=O)[O-])cc([N+](=O)[O-])c2)o1`, for which the z-score was 4.57 (active).
For `CCOC(=O)c1c(NC(=S)Nc2ccccc2)sc2c1CCN(CCc1ccccc1)C2` the value was 0.012; for `CCn1c(-c2cc3c(C(F)(F)F)nn(C)c3s2)n[nH]c1=S`, 7 (active).
`O=C(Nc1nc(-c2ccccn2)cs1)C1CC1` came in with a z-score of 0.0299.
The molecule `O=C(C(Cc1ccccc1)N1C(=O)C2C3C=CC(C3)C2C1=O)N1CCCCC1` (stereo not given) had a z-score of -0.174.
For `CCc1nnc(NC(=O)c2cc(S(=O)(=O)N3CCN(c4ccccc4)CC3)ccc2Cl)s1` the value was -0.438.
In turn, `CC(NC(=O)Cc1cccs1)C(c1cccs1)N1CCOCC1` (stereo not given) displayed a z-score of -0.108.
Molecule `COc1ccc(C(C)=O)cc1COC(=O)Cc1n[nH]c(=O)c2ccccc12` showed a z-score of -0.504.
The result for `O=C1c2ccccc2C(O)N1c1ccc(Cl)cc1` (stereo not given) reads -0.698; that for `O=C(COc1ccccc1)Nc1cccc2c1CCCC2`, -0.151.
The result for `COc1ccccc1C(c1nnnn1CCc1ccccc1)N1CCCCCC1` (stereo not given) reads 2.68; that for `C=C(C)c1cccc(C(C)(C)NC(=O)Nc2ccc(C)cn2)c1`, -0.34.
For `Cc1ccccc1-n1c(O)c(/C=N/N2CCCCC2c2cccnc2)c(=O)[nH]c1=O` (stereo not given) the value was -0.187; for `O=C(Oc1ccc(Br)cc1C(=S)N1CCCCC1)c1cc([N+](=O)[O-])cc([N+](=O)[O-])c1`, 0.762; for `Cc1ccc(C)c(N2CCN(C(=O)c3csc(C)c3C)CC2)c1`, 0.0161.
For `CC(=O)Nc1cc(C(F)(F)F)ccc1Oc1cccc(Br)c1`, the z-score was -0.653.
For `COc1ccc(-c2nc(C#N)c(NCCCN(C)C)o2)cc1OC` the value was 11.2 (active); for `CC(=O)Nc1ccc(NC(=O)Cc2sc(C)nc2-c2ccc(C)cc2)cc1`, -0.345.
For `CCN1CCN(C(=O)C2CCN(C(=O)c3cc4sccc4n3CC)CC2)CC1` the value was 2.56; for `Cn1cccc1Cc1nnc(SCC(=O)N2CCOCC2)n1-c1ccc(F)cc1`, -0.171.
`Cc1ccc(NC(=S)NNC(=O)c2ccccc2OC(F)F)cc1` displayed a z-score of 0.966.

(Values after PubChem BioAssay AID488969 (Vanderbilt High Throughput Screening Facility, 2010).)
